# MCF10A rerep = inducers of DNA re-replication in MCF 10A breast cells. MCF 10A DNA re-replication, Hoechst nuclear intensity, 48 h. Potency, µM (doses to about 46.1 µM), for the others: top-dose activity, positive = re-replication, actives largely listed as activators. 350,000 tested, 2.9% active. AID 624296; also: % of control where 0% means no effect; nearly all actives have a fitted effect of over 50% in size
# KB-3-1 cytotox = KB-3-1 parental cell cytotoxicity; KB-3-1 viability, CellTiter-Glo ATP luminescence, 72 h; Potency, µM (series often up to 46.1 µM), usual class: cytotoxic; 400,000 tested, 1.4% active; AID 1347075; also: % is scaled to controls: 0 for no effect and ±100 for the full control effect; nearly all actives have a fitted effect of over 60% in size
#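 Screening of KB-3-1 cells (DMEM, 10% FBS, phenol-red free) ran from lowest to highest compound concentration; after 72 h at 37 °C viability was read luminescently and curves fitted.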
# SW480 rerep = inducers of DNA re-replication in SW480 colon cancer cells; SW480 DNA re-replication, Hoechst DNA content imaging, 48 h; 340,000 tested, 1.8% active; AID 624297; Potency, µM (titrated, usually from 46.1 µM), for the others: top-dose re-replication activation, actives largely listed as activators; also: % of control where 0% means no effect; nearly all actives have a fitted effect of over 55% in size
#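 Image-based read-out: total Hoechst fluorescence of nuclei (405 nm excitation, 500-530 nm emission), with hits raising the fraction of high-intensity nuclei. SW480 colon cells incubated 48 hr with compounds at 37 C.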
# ELG1 DNA repair = ELG1-dependent DNA repair inhibition | HEK293T ELG1-luciferase reporter, luminescence, 16 h; DNA damage induced by 5-fluorouridine | 330,000 tested, 2.3% active | Potency, µM (doses to about 46.1 µM), for the others: at the top dose activity change, negative = inhibition, actives largely listed as inhibitors; also: % is scaled to controls: 0 for no effect and ±100 for the full control effect; nearly all actives have a fitted effect of over 55% in size
#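 5-Fluorouridine DNA damage + compound/DMSO, 2,000 cells/well, 16 h, 37 °C/5% CO2. ONE-Glo, 30 min RT, luminescence. Readout = decrease in reporter signal.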
# KB-V1 MDR tox = kills drug-selected multidrug resistant KB-V1 cells; KB-V1 MDR cells viability, CellTiter-Glo, 72 h; 400,000 tested, 3.4% active; Potency, µM (series often up to 46.1 µM), actives largely listed as cytotoxic; AID 1347076; also: % is scaled to controls: 0 for no effect and ±100 for the full control effect; nearly all actives have a fitted effect of over 60% in size
#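 KB-V1, DMEM (no phenol red) + 10% FBS; cpd pin-transferred, titration series; 72 h, 37 degrees C; CellTiter-Glo, luminescence. Data normalized, curve-fit.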
# Active calls of the source: *; i = inactive; ? = inconclusive; . = no result shown; [ ] = remark or other dose. This is a sample that favours compounds with a hit; in the whole collection about 8.1% have one here. Calls follow the shape of the dose curve; as a rule, active = well fitted curve in the direction sought with a large enough effect; inconclusive = small, poorly fitted or top-dose-only effect, or another doubt; inactive = no such curve, though single readings can be large; an effect the other way counts as inactive or inconclusive. Potency is read from the fitted curve at half-maximal effect.
SMILES,MCF10A rerep,KB-3-1 cytotox,SW480 rerep,ELG1 DNA repair,KB-V1 MDR tox
COc1ccc(C2=NOC(C(=O)NC3CCCCC3)C2)cc1OC (stereo not drawn),-2.2%,i,-8.9%,-0.6%,16.4µM*
COc1cc(OC)cc(C(=O)N2CCN(C3CCCCC3)CC2)c1,-2.8%,i,15.0%[1.84 µM],0.7%,i
COc1ccc(Br)cc1/C=C/C(=O)c1ccc(NC(C)=O)cc1,6.51µM*,4.11µM*,14.6µM*,14.6µM*,?
COc1ccc(/C=N/NC(=O)COc2ccccc2-c2ccccc2)cc1,0.82µM*,1.16µM*,0.92µM*,-10.8%,0.82µM*
O=C(Cn1ncc(Cl)c(Cl)c1=O)NC(=O)NC1CCCCC1,8.2µM*,?,13µM*,?,?
COc1ccc(/C=N/NC(=O)c2cccc3ccccc23)c(OC)c1OC,14.6µM*,?,-13.6%,.,?
COC(=O)c1cc2occc2n1CC(=O)Nc1ccc(OC)c(OC)c1OC,3.6%,i,-2.9%,6.6%,i
Cc1nn(CCC(=O)O)c2nc(-c3cccnc3)cc(C(F)(F)F)c12,-0.3%,i,3.1%,-5.6%,i
CCC1(COC(NC(=O)c2cccnc2)(C(F)(F)F)C(F)(F)F)COC1,19.0%,i,-1.1%,1.2%,i
O=C(NC12CC3CC(CC(C3)C1)C2)c1cc2nc(-c3ccco3)cc(C(F)(F)F)n2n1,3.66µM*,i,14.6µM*,?,i
CN(C)CC[C@@](O)(c1ccccc1)c1ccccc1Cl,-1.4%,.,-2.8%,.,.
CC(CCc1ccc(O)cc1)NCC(O)c1ccc(O)cc1 (stereo not drawn),-3.1%,.,2.0%,.,.
O=C1N/C(=C/c2ccc(N3CCOCC3)o2)C(=O)N1c1ccccc1,3.66µM*,i,8.2µM*,?,i
COc1ccc(-c2cc(=O)c3ccc(O)cc3o2)cc1,18.6%,i,6.7%,.,i
CCOc1c(/C=C(\C#N)C(N)=O)c2ccccc2n1CC,?,i,.,13µM*,?
Nc1c(C(=O)N/N=C/c2ccccc2Cl)oc2nc(-c3ccccc3)cc(-c3ccco3)c12,8.2µM*,?,18.4µM*,?,i
CN1/C(=C\C(=O)COc2ccc3c(c2)OCO3)C(C)(C)c2ccccc21,13µM*,?,?,-27.6%,?
COc1ccc(N(CC(=O)NCCSc2ccccc2)S(=O)(=O)c2ccccc2)cc1,8.6%,?,-1.5%,?,?
O=[N+]([O-])c1cc2cccnc2c2ncccc12,0.0%,0.116µM*,14.6µM*,7.3µM*,i
COc1ccc(C2=NOC(C(=O)NCc3ccccn3)C2)cc1 (stereo not drawn),23.0%,i,8.5%,8.8%,?
COc1ccc(CN2CSC(=S)N(Cc3ccccc3)C2)cc1,?,i,?,-2.8%,i
Cc1nc(NCCCN2CCOCC2)c2oc3ccccc3c2n1,13.8%,i,-76.0%,1.5%,?
CCOc1ccc(CNC(=S)N/N=C/c2ccc(OC)c(OC)c2)cc1,-17.6%,i,140.5%,?,16.4µM*
CCN(C(=O)CSc1ncnc2sc(C)c(C)c12)C1CCS(=O)(=O)C1 (stereo not drawn),-1.2%,i,-2.5%,?,?
CN(C)c1ccc(P(=O)(OC2CCCCC2)C(O)c2ccccn2)cc1 (stereo not drawn),-3.0%,i,6.9%,8.2%,i
O=C(NC1CC1)c1cccc(Nc2ccc(-c3ccc4c(c3)OCCO4)nn2)c1,2.0%,?,-10.2%,?,16.4µM*
COC(=O)c1sccc1N/N=C/c1cccc(OC)c1O,?,i,-2.0%,?,?
